# Reference: PubChem BioAssay (EPA / NIEHS)
# Several values for one entry are separate records, joined by “and”; a condition that tells them apart may be missing. Equal values may be shown once. Results filed as inconclusive are left out. Where a structure was tested more than once in an assay, its records may differ in their call. Activity calls are given as the source filed them. How the source made its calls, unless noted: active means hit-call score of the fitted dose curve at least 0.9, where 1 is the maximum; inconclusive means response in the unintended direction; inactive means score below 0.9.
# How the values were obtained:
# [1] = read-out: Broad substrate specificity ATP-binding cassette transporter ABCG2 (Homo sapiens) (UniProt Q9UNQ0); experiment: CLD_ABCG2_6hr: CellzDirect (CLD) Gene Expression Assay for ABC Transporter (ABCG2) at 6 hours (AID 2283660)
# Procedure, shortened: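 ABCG2 mRNA induction measured by qNPA chemiluminescence in human primary hepatocyte cultures, 6 h post-dose. Chemicals tested at several concentrations against a 0.2% DMSO vehicle; positive-direction fit relative to DMSO.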
# [2] = read-out: xenobiotic metabolism (CYP1A1), CYP1A1 (gene 1543); experiment: CLD_CYP1A1_6hr: CellzDirect (CLD) Gene Expression Assay for xenobiotic metabolism (CYP1A1) at 6 hours (AID 2283661);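 on AC50: potency for transcript induction above DMSO vehicle baseline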
# Procedure, shortened: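 Read-out 6 h post-dose: qNPA chemiluminescent quantitation of transcript induction against 0.2% DMSO. Cells were cultured primary human hepatocytes from two separate donor preparations; phase-contrast morphology annotated apparent cytotoxicity.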
# [3] = read-out: alkyl and aryl transferase (GSTA2), GSTA2 (gene 2939); experiment: CLD_GSTA2_6hr: CellzDirect (CLD) Gene Expression Assay for alkyl and aryl transferase (GSTA2) at 6 hours (AID 2283666)
# Procedure, shortened: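 GSTA2 transcript induction at 6 h, quantified by nuclease protection (qNPA) with chemiluminescent detection, in human liver primary hepatocytes exposed to several compound concentrations with 0.2% DMSO as baseline; phase-contrast morphology annotated apparent cytotoxicity.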
# [4] = Tanguay_ZF_120hpf_TR_legacy: (Legacy) Oregon State University Tanguay Lab 120 Hour Post-fertilization zebrafish Assay for Touch Response (AID 2283667)
# Procedure, shortened: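 Binary touch-response call at 120 hpf, analysed as gain of signal versus DMSO baseline. Wild-type 5D larvae, static exposure at 28C, 0.64% DMSO final; 5uM trimethyltin chloride as positive control.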
# [5] = read-out: Cytochrome P450 (CYP24A1_1), CYP24A1 (gene 1591); experiment: LTEA_HepaRG_CYP24A1_1: Life Technologies and Expression Analysis (LTEA) Assay for Cytochrome P450 (CYP24A1_1) using HepaRG (AID 2283671; active means hit-call score of the fitted dose curve at least 0.9, where 1 is the maximum; inactive means score below 0.9); conditions: mRNA level, 48 h; actives raise or lower the signal
# Procedure, shortened: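 Readout is CYP24A1 transcript level by qRT-PCR, normalized to three housekeeping genes, with gain or loss of signal fitted against 0.5% DMSO. Human HepaRG cells received compound for 48 h at up to 100 uM.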
# [6] = CLD_ACTIN_24hr: CellzDirect (CLD) Gene Expression Assay for Baseline Control (Actin) at 24 hours (AID 2283670)
# Procedure, shortened: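 This 24 h qNPA (S1 nuclease protection, chemiluminescence) actin transcript readout in cultured human liver primary cells serves as baseline control. Signal is fitted upward relative to 0.2% DMSO; chemicals tested at multiple concentrations across two donor preparations.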
# [7] = read-out: xenobiotic metabolism (CYP1A1), CYP1A1 (gene 1543); experiment: CLD_CYP1A1_24hr: CellzDirect (CLD) Gene Expression Assay for xenobiotic metabolism (CYP1A1) at 24 hours (AID 2283673);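 further: CYP1A1 mRNA level by quantitative nuclease protection with chemiluminescence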
# Procedure, shortened: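 Transcript levels were read at 24 h by qNPA chemiluminescence in human liver primary cells. Cells got daily fresh dosing at multiple concentrations (vehicle 0.2% DMSO). Induction fitted upward against DMSO; phase-contrast cytotoxicity annotated.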
# [8] = tested on: Thyroperoxidase (TPO), gene 54314; experiment: CCTE_Simmons_AUR_rTPO: CCTE's Amplex UltraRed Assay for Thyroperoxidase (TPO) Inhibition, Simmons Lab (AID 2283662);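 on AC50: potency for loss of signal meaning inhibition of peroxidase activity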
# Procedure, shortened: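 Rat thyroid microsomal TPO + 25 uM AUR in 200 mM K phosphate; cpd 5 nM–87.5 uM [final], 8 conc, 0.5% DMSO; 300 uM H2O2 starts rxn; 37C dark 30 min; endpoint FI 544/590 nm; n=3.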
# [9] = CCTE_Simmons_CellTiterGLO_HEK293T: Viability Assessment in CCTE's Assays for Thyroperoxidase (TPO) Inhibition, Simmons Lab (AID 2283665);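 on AC50: cells exposed to compound for 24 h before readout; actives reduce ATP signal below DMSO vehicle meaning cytotoxicity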
# Procedure, shortened: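 ATP depletion measured in HEK293T cells after 24 h dosing (8 concentrations, 5 nM–87.5 uM final; DMSO 0.5%) using CellTiter-Glo luminescence; curves fit for loss of signal against DMSO baseline.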
# [10] = read-out: glucuronosyltransferase (UGT1A1), UGT1A1 (gene 54658); experiment: CLD_UGT1A1_6hr: CellzDirect (CLD) Gene Expression Assay for glucuronosyltransferase (UGT1A1) at 6 hours (AID 2283672)
# Procedure, shortened: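 UGT1A1 mRNA induction, read by quantitative nuclease protection assay, 6 h after dosing primary human hepatocytes (two donors, 0.2% DMSO vehicle). Gain of signal fitted relative to vehicle.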
# Chain of Broad substrate specificity ATP-binding cassette transporter ABCG2 (Homo sapiens) (Q9UNQ0 whole entry, looked up): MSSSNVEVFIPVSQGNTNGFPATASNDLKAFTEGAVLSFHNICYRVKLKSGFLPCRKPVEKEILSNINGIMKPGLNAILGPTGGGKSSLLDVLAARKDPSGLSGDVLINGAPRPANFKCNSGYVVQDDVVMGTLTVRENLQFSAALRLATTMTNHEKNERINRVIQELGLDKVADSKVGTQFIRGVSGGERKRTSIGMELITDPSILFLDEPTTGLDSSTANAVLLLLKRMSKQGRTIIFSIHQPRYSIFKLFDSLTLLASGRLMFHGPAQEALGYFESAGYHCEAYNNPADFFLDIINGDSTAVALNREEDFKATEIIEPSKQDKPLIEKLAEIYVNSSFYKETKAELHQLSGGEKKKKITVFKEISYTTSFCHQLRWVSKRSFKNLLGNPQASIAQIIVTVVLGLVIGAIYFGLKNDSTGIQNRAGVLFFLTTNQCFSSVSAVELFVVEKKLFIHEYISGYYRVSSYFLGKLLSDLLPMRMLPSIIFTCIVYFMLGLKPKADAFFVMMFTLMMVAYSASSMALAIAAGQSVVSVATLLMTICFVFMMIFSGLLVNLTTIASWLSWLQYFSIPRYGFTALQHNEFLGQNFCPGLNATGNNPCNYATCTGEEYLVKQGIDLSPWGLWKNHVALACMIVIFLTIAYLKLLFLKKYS
smiles,measurement,setting,value
ClC1C(Cl)C(Cl)C(Cl)C(Cl)C1Cl (stereo unspecified),outcome,[1],inactive
same,outcome,[2],inactive
same,outcome,[3],inactive
same,outcome,[4],inactive
same,outcome,[5],inactive
CCS(=O)(=O)c1cccnc1S(=O)(=O)NC(=O)Nc1nc(OC)cc(OC)n1,outcome,[1],inactive
same,outcome,[2],inactive
same,outcome,[3],inactive
same,outcome,[6],inactive
same,AC50,[7],1.9 µM (active)
CCOc1nc(NC)nc(NC(=O)NS(=O)(=O)c2ccccc2C(=O)OC)n1,outcome,[1],inactive
same,outcome,[2],inactive
same,outcome,[3],inactive
same,outcome,[6],inactive
same,AC50,[7],7.53 µM (active)
O=C(O)C(F)(F)C(F)(F)C(F)(F)C(F)(F)C(F)(F)C(F)(F)C(F)(F)F,outcome,[1],inactive
same,outcome,[2],inactive
same,outcome,[4],inactive
same,outcome,[7],inactive
COC(=O)c1ccccc1CS(=O)(=O)NC(=O)Nc1nc(OC)cc(OC)n1,outcome,[1],inactive
same,AC50,[2],20 µM (active)
same,outcome,[3],inactive
same,AC50,[7],32.4 µM (active)
COC(=O)c1ccccc1S(=O)(=O)NC(=O)Nc1nc(C)nc(OC)n1,AC50,[2],20 µM (active)
same,outcome,[6],inactive
same,outcome,[7],inactive
Cc1cc(C)nc(NC(=O)NS(=O)(=O)c2ccccc2C(=O)OC2COC2)n1,outcome,[2],inactive
same,outcome,[6],inactive
same,AC50,[7],5.65 µM (active)
COP(=S)(OC)Oc1ccc(SC)c(C)c1,AC50,[2],5.13 µM (active)
same,AC50,[8],34.3 µM (active)
same,outcome,[9],inactive
same,AC50,[7],20 µM (active)
COc1cc(OC)nc(NC(=O)NS(=O)(=O)c2cc(NC=O)ccc2C(=O)N(C)C)n1,outcome,[1],inactive
same,outcome,[2],inactive
same,outcome,[6],inactive
same,outcome,[7],inactive
[2H]C1([2H])[n+]2ccccc2-c2cccc[n+]2C1([2H])[2H],outcome,[3],inactive
same,outcome,[6],inactive
CCOC1Oc2ccc(OS(C)(=O)=O)cc2C1(C)C (stereo unspecified),AC50,[2],3.97 µM (active)
same,outcome,[3],inactive
same,outcome,[4],inactive
same,outcome,[5],inactive
same,outcome,[7],inactive
C#CCN1C(=O)COc2cc(F)c(N3C(=O)C4=C(CCCC4)C3=O)cc21,outcome,[3],inactive
same,outcome,[4],inactive
CNC(=O)CSP(=S)(OC)OC,AC50,[2],0.275 µM (active)
same,AC50,[8],7.2 µM (active)
same,outcome,[9],inactive
same,outcome,[3],inactive
same,outcome,[4],inactive
same,outcome,[6],inactive
same,outcome,[7],inactive
O=C(NC(=O)c1c(F)cccc1F)Nc1ccc(OC(F)(F)C(F)OC(F)(F)F)c(Cl)c1 (stereo unspecified),outcome,[2],inactive
same,outcome,[3],inactive
same,outcome,[4],inactive
same,outcome,[6],inactive
same,outcome,[7],inactive
CNC(=O)Oc1ccccc1OC(C)C,outcome,[1],inactive
same,outcome,[2],inactive
same,outcome,[4],inactive
same,outcome,[6],inactive
same,outcome,[7],inactive
CCC(C)Nc1c([N+](=O)[O-])cc(C(C)(C)C)cc1[N+](=O)[O-] (stereo unspecified),outcome,[1],inactive
same,AC50,[2],3.41 µM (active)
same,outcome,[4],inactive
same,outcome,[5],inactive
same,outcome,[10],inactive
same,outcome,[7],inactive
OCCOc1ccccc1,outcome,[1],inactive
same,outcome,[2],inactive
same,outcome,[3],inactive
same,outcome,[7],inactive
CCC(C)(C)C(=O)OC1=C(c2ccc(Cl)cc2Cl)C(=O)OC12CCCCC2,outcome,[1],inactive
same,outcome,[3],inactive
same,outcome,[4],inactive
same,outcome,[7],inactive
CC[C@H](C)[C@H]1O[C@]2(C=C[C@@H]1C)C[C@@H]1C[C@@H](C/C=C(\C)[C@@H](O[C@H]3C[C@H](OC)[C@@H](O[C@H]4C[C@H](OC)[C@@H](O)[C@H](C)O4)[C@H](C)O3)[C@@H](C)/C=C/C=C3\CO[C@@H]4[C@H](O)C(C)=C[C@@H](C(=O)O1)[C@]34O)O2 (tested in a mixture with another compound),outcome,[1],inactive
same,AC50,[4],450 nM (active)
same,outcome,[6],inactive
same,AC50,[7],35.2 µM (active)
O=C(Nc1ccccc1)Nc1cnns1,AC50,[2],1.87 µM (active)
same,AC50,[8],43.8 µM (active)
same,outcome,[9],inactive
same,outcome,[3],inactive
same,outcome,[4],inactive
same,outcome,[10],inactive
same,AC50,[7],2 µM (active)
CCCN(CCOc1c(Cl)cc(Cl)cc1Cl)C(=O)n1ccnc1,AC50,[2],0.0868 µM (active)
same,outcome,[8],inactive
same,AC50,[9],89.5 µM (active)
same,outcome,[4],inactive
same,outcome,[5],inactive
same,AC50,[7],1.89 µM (active)
O=S(=O)(O)C(F)(F)C(F)(F)C(F)(F)C(F)(F)C(F)(F)C(F)(F)C(F)(F)C(F)(F)F,outcome,[2],inactive
same,outcome,[8],inactive
same,AC50,[9],64.1 µM (active) and 57.1 µM (active)
same,AC50,[4],9.61 µM (active) and 16.3 µM (active) and 13.3 µM (active)
same,outcome,[7],inactive
Cc1[nH]c(=O)n(C(C)(C)C)c(=O)c1Cl,AC50,[2],20 µM (active)
same,AC50,[4],7.93 nM (active)
same,outcome,[6],inactive
same,outcome,[5],inactive
same,AC50,[7],7.51 µM (active)
COc1nn(CSP(=S)(OC)OC)c(=O)s1,AC50,[2],1.25 µM (active)
same,AC50,[8],3.7 µM (active)
same,outcome,[9],inactive
same,outcome,[4],inactive
same,AC50,[7],4.39 µM (active)
Oc1cc(Cl)ccc1Oc1ccc(Cl)cc1Cl,outcome,[2],inactive
same,AC50,[8],36.3 µM (active) and 21.6 µM (active) and 43.6 µM (active)
same,outcome,[8],inactive
same,AC50,[9],13.1 µM (active) [middle of 4 runs]
same,outcome,[3],inactive
same,outcome,[4],inactive
same,outcome,[6],inactive
same,outcome,[7],inactive
O=C1c2ccccc2C(=O)N1SC(Cl)(Cl)Cl,outcome,[1],inactive
same,AC50,[8],27.3 µM (active)
same,AC50,[9],9.19 µM (active)
same,outcome,[4],inactive
same,outcome,[6],inactive
same,outcome,[5],inactive
same,outcome,[7],inactive
O=S1OCC2C(CO1)C1(Cl)C(Cl)=C(Cl)C2(Cl)C1(Cl)Cl (stereo unspecified),outcome,[1],inactive
same,outcome,[4],inactive
same,outcome,[6],inactive
same,outcome,[7],inactive
Clc1ccccc1-c1nnc(-c2ccccc2Cl)nn1,outcome,[1],inactive
same,outcome,[2],inactive
same,outcome,[3],inactive
same,AC50,[7],5.94 µM (active)
CC1(C)C(C=C(Cl)Cl)C1C(=O)OC(C#N)c1ccc(F)c(Oc2ccccc2)c1 (stereo unspecified),outcome,[1],inactive
same,AC50,[2],20 µM (active)
same,outcome,[3],inactive
same,outcome,[5],inactive
same,outcome,[7],inactive
CCN(CC)C(=O)SCc1ccc(Cl)cc1,outcome,[2],inactive
same,outcome,[3],inactive
same,outcome,[4],inactive
same,outcome,[7],inactive
